{"source": "PubChem BioAssay AID1645853", "about": "(Buhrlage Lab, Dana-Farber Cancer Institute and Novartis …, 2021)", "note": "The whole screen tested about 47,000 compounds, of which about 2,000 (4.3%) were called active. Shown is part of a subset that was picked to be rich in actives. A number with no mark means an inactive call. No stated cut-off is given here; in the data, active means inhibition above about 30%; inactive means the rest."}
{"target": "Ubiquitin carboxyl-terminal hydrolase 8 (Homo sapiens) (UniProt P40818)", "sequence (P40818 whole entry, looked up)": "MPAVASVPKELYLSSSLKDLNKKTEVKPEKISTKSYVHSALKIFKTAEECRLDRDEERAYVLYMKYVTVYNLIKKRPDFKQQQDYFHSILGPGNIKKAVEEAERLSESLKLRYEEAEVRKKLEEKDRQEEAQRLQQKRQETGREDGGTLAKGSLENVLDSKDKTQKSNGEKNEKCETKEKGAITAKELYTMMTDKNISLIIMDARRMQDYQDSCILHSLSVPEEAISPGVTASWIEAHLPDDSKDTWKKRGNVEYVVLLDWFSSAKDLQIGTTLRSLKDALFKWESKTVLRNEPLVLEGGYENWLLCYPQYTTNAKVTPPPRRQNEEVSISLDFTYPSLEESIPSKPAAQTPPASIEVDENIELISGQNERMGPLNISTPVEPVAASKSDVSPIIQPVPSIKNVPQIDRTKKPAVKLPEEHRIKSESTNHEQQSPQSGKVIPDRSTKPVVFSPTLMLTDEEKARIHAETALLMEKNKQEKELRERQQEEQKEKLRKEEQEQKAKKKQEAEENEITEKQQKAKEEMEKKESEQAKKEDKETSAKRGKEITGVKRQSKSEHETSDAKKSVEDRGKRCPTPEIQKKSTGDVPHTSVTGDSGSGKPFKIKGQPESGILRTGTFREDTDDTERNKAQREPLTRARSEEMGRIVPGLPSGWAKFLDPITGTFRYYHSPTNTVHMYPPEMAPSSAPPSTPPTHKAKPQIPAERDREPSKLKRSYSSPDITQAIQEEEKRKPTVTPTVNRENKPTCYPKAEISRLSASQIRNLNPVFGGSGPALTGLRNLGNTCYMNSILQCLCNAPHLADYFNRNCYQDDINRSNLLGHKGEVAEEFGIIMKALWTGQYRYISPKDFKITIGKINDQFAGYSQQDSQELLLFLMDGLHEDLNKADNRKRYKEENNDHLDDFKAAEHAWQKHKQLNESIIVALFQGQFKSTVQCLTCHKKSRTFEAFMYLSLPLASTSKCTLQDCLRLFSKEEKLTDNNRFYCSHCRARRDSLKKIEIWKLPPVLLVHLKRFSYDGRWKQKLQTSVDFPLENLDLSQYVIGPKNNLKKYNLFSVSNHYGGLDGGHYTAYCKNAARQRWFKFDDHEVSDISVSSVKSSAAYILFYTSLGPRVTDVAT", "experiment": "blocks human USP8 ubiquitin-rhodamine cleavage (AID 1645853)", "conditions": "purified USP8, Ub-rhodamine cleavage fluorescence, 30 min; at 20 µM; stronger effect = higher value"}
{"smiles": "Cc1noc(-c2cccn(Cc3cc(F)ccc3F)c2=O)n1", "inhibition": "2.57%"}
{"smiles": "CCC(=O)Nc1nc2cc(NC(=O)c3ccc(OC)cc3)ccc2s1", "inhibition": "47.8% (active)"}
{"smiles": "Cc1cc(=O)n(CC(=O)NCc2ccccc2)c(N2CCCC2)n1", "inhibition": "2.35%"}
{"smiles": "COc1ccc(CNC(=O)CSc2nnc3c4ccccc4nc(-c4ccco4)n23)cc1", "inhibition": "-1.03%"}
{"smiles": "Cc1cc2c(cc1CNC(=O)c1ccc3c(c1)CC(C)O3)OCCCO2", "note": "(centres undefined)", "inhibition": "-4.91%"}
{"smiles": "O=C(COc1cccc2ccc(N3CCC(Cc4ccccc4)CC3)nc12)Nc1cccc(F)c1", "inhibition": "84.1% (active)"}
{"smiles": "Cc1nc(N)ncc1C(=O)N1CCCC(C)(C(=O)NC2CCCC2)C1", "note": "(centres undefined)", "inhibition": "4.82%"}
{"smiles": "COc1ccc(N2CC(c3nnc(NC(=O)CCc4ccccc4)s3)CC2=O)cc1", "note": "(centres undefined)", "inhibition": "43.3% (active)"}
{"smiles": "COc1cccc(CN2C(=O)c3ccccc3C2C(=O)NCc2ccccc2OC)c1", "note": "(centres undefined)", "inhibition": "34.7% (active)"}
{"smiles": "O=C(COc1cccc2ccc(N3CCC(Cc4ccccc4)CC3)nc12)NCc1ccc(F)cc1", "inhibition": "65.7% (active)"}
{"smiles": "Cn1nc(C2CCN(Cc3ccc4c(c3)CC(C)(C)O4)CC2)c2nccnc21", "inhibition": "-31%"}
{"smiles": "COc1cc(-c2nc3c4cnn(-c5ccccc5)c4ncn3n2)cc(OC)c1OC", "inhibition": "-3.12%"}
{"smiles": "CN(C)S(=O)(=O)N1CCOC(c2cncc(-c3cccc(F)c3)n2)C1", "note": "(centres undefined)", "inhibition": "-2.26%"}
{"smiles": "CC(C)C(=O)N1[C@@H](c2ccccc2)C[C@@H]2NC(=O)CCC[C@H]21", "inhibition": "1.29%"}
{"smiles": "CCCNc1nc(Nc2ccc(OC)cc2)c2cnn(C)c2n1", "inhibition": "-0.418%"}
{"smiles": "O=C(Cc1cccc(C(F)(F)F)c1)Nc1cccn2ncnc12", "inhibition": "2.29%"}
{"smiles": "COc1ccc(-c2noc(-c3cccc(OCC(=O)NC(C)C)c3)n2)cc1", "inhibition": "-16.3%"}
{"smiles": "COc1ccc(-c2ccc3nc(N4CCC(C(N)=O)CC4)sc3n2)cc1", "inhibition": "-18.5%"}
{"smiles": "Cc1ccccc1-c1nc(-c2cn(CC(=O)Nc3ccccc3)cn2)no1", "inhibition": "64.4% (active)"}
{"smiles": "Cc1cc(C(F)(F)F)nn1CC(=O)O", "inhibition": "-0.231%"}
{"smiles": "Cc1ccccc1NC(=O)Cc1csc2nc(-c3ccc(F)cc3)cn12", "inhibition": "85.8% (active)"}
{"smiles": "Nc1cccc(C(=O)CC2(O)C(=O)N(CCc3ccccc3)c3ccccc32)c1", "note": "(centres undefined)", "inhibition": "-96.8%"}
{"smiles": "CCc1cc(=O)n(CC(=O)Nc2cc(C)on2)c(-c2ccccc2)n1", "inhibition": "-44.3%"}
{"smiles": "O=C(Cc1ccccc1)Nc1ccc(-c2nc3cnccc3o2)c(O)c1", "inhibition": "74.3% (active)"}
{"smiles": "CCOc1ccc(Nc2nc(O)c(CC(=O)Nc3cccc(C)c3)s2)cc1", "inhibition": "29.3%"}
{"smiles": "Clc1ccccc1C1SCC2=Nc3ccccc3CN21", "note": "(centres undefined)", "inhibition": "-101%"}
{"smiles": "CSc1ncnc2c1sc1nc(-c3ccccc3)c3c(c12)CC(C)(C)OC3", "inhibition": "2.79%"}
{"smiles": "CC(C)(C)NC(=O)CSc1nc2[nH]c(=O)cc(O)c2s1", "inhibition": "-9.23%"}
{"smiles": "COc1ccc(-c2csc(N)n2)c(O)c1", "inhibition": "3.16%"}
{"smiles": "CCN1CCn2c(-c3cnn(C)c3)cnc2C12CCN(S(=O)(=O)CC(C)C)CC2", "inhibition": "-29.1%"}
{"smiles": "CN1C(=O)C2(CCN(C(=O)c3ccccc3Cl)C2)c2ccccc21", "note": "(centres undefined)", "inhibition": "-3.42%"}
{"smiles": "O=C(CC1C(=O)OCCN1Cc1ccccc1)Nc1cccc(F)c1", "note": "(centres undefined)", "inhibition": "-10.4%"}
{"smiles": "Cc1cccc(NC(=O)N2CCCC3(CCCN3C)C2)c1", "note": "(centres undefined)", "inhibition": "-319%"}
{"smiles": "CN1C(=O)C(C)(C)COc2ccc(NS(=O)(=O)c3ccccc3Cl)cc21", "inhibition": "0.668%"}
{"smiles": "CCC1=N[C@@]2(CC[C@@H]3CN(C(=O)Nc4ccc(CC)cc4)C[C@@H]32)C(=O)N1C", "inhibition": "-21.1%"}
{"smiles": "Cc1cc(C)nc(-n2nc(C)c(C#N)c2NC(=O)c2cccc(Cl)c2)n1", "inhibition": "2.08%"}
{"smiles": "CN1[C@@H](CCC(=O)N2CCOCC2)CNC(=O)[C@@H]2[C@H]1CCN2C1CCCCC1", "inhibition": "2.93%"}
{"smiles": "CCc1cc(C2CCCN2C(=O)c2cc(-c3ccccc3F)no2)on1", "note": "(centres undefined)", "inhibition": "0.852%"}
{"smiles": "O=C(NCCc1ccccc1)c1ccc2c(=O)nc3c(-c4ccccc4F)n[nH]n3c2c1", "inhibition": "2.58%"}
{"smiles": "O=C(Nc1cccnc1)[C@H]1C[C@@H]2CN(S(=O)(=O)C3CC3)C[C@H]1O2", "inhibition": "-14%"}
{"smiles": "O=C(O)c1cc(-c2cccc3ccccc23)n[nH]1", "inhibition": "-80.6%"}
{"smiles": "Cc1nc(-c2cccc(NC(=O)C3CCN(c4ccccc4)C3=O)c2)no1", "note": "(centres undefined)", "inhibition": "27.7%"}
{"smiles": "CCC(Cc1ccccc1)NS(=O)(=O)c1ccc2c(c1)NC(=O)CS2", "note": "(centres undefined)", "inhibition": "3.6%"}
{"smiles": "CC(=O)N1Cc2ccccc2OC2(CCN(CC(=O)Nc3cccc(C)c3C)CC2)C1", "inhibition": "-15.9%"}
{"smiles": "COc1cc(C2CCN(S(=O)(=O)c3cccc(C#N)c3)CC2)on1", "inhibition": "-4.99%"}
{"smiles": "N#Cc1ccccc1Cn1c(=O)n(CCCC(=O)NCc2ccc(F)cc2)c(=O)c2ccccc21", "inhibition": "15.6%"}
{"smiles": "CCOC(=O)C1CCN(S(=O)(=O)c2cc3[nH]c4c(c3cc2CC)C(=O)CCC4)CC1", "inhibition": "-25.1%"}
{"smiles": "c1cnc(Nc2cnc(C3CCCN(Cc4cnc[nH]4)C3)cn2)cn1", "note": "(centres undefined)", "inhibition": "-10.5%"}
{"smiles": "Cc1cc(F)ccc1NC(=O)Cc1n[nH]c(Cc2ccccc2)n1", "inhibition": "2.95%"}
{"smiles": "Cc1noc(C2(NC(=O)Cc3ccccc3C)CCCCC2)n1", "inhibition": "-1.15%"}
{"smiles": "Cc1ccc(S(=O)(=O)Oc2cccnc2)c(C)c1F", "inhibition": "10.5%"}
{"smiles": "O=C(c1ccccc1)N1CCCCCC1C1CCNCC1", "note": "(centres undefined)", "inhibition": "-4.33%"}
{"smiles": "COc1cccc(C2C3=C(CC(C)(C)CC3=O)Nc3ccccc3N2C(=O)Cc2ccccc2)c1", "note": "(centres undefined)", "inhibition": "2.23%"}
{"smiles": "Cc1nc(-c2ccc(C)c(S(=O)(=O)NCC(=O)Nc3cccc(Cl)c3)c2)no1", "inhibition": "7.8%"}
{"smiles": "Cc1cc(C)c2nc3c(cc2c1)CN(Cc1ccco1)C(=O)O3", "inhibition": "75.7% (active)"}
{"smiles": "CC(C)(C)C(=O)Cn1c(=O)n(Cc2ccco2)c(=O)c2ccccc21", "inhibition": "-0.0891%"}
{"smiles": "CCc1ccc(S(=O)(=O)NCC(O)COc2ccc(OC)cc2)cc1", "note": "(centres undefined)", "inhibition": "-1.1%"}
{"smiles": "O=C(NC1CCN(Cc2ccccc2)CC1)c1cc2cn(C3CC3)cc2s1", "inhibition": "31.4% (active)"}
{"smiles": "O=C1CN(C(=O)CNc2ccccc2N2CCCC2=O)c2ccccc2N1", "inhibition": "4.28%"}
{"smiles": "Oc1cccc2nc3c(O)cccc3nc12", "inhibition": "94.4% (active)"}
{"smiles": "CC(C)C(=O)N1CCN2[C@H](C[C@@H](C(=O)N(C)C)[C@]23C(=O)Nc2ccccc23)C1", "inhibition": "18.9%"}
{"smiles": "O=C(NCc1noc(C2CCCC2)n1)C1CCCCC1", "inhibition": "19.8%"}
{"smiles": "Cc1ccc(Nc2nc(NCC(=O)Nc3cc(C)ccc3C)nc(Nc3ccc(C)cc3)n2)cc1", "inhibition": "38% (active)"}
{"smiles": "Cc1nn(-c2ccc(F)cc2)c(C)c1S(=O)(=O)NCc1ccc2c(c1)OCO2", "inhibition": "-20.2%"}
{"smiles": "CC1CCN(c2nc(F)c3c(c2F)S(=O)(=O)CCN3Cc2cccnc2)CC1", "inhibition": "85.2% (active)"}
{"smiles": "CC1=C(C(=O)Nc2ccc(C)cc2C)C(c2cccs2)n2c(nc3ccccc32)N1", "note": "(centres undefined)", "inhibition": "31.4% (active)"}
{"smiles": "COC(=O)c1cc2c(ccn2C)n1CC(=O)N1CCN(Cc2ccc3c(c2)OCO3)CC1", "inhibition": "22.5%"}
{"smiles": "CCCCCCSc1ncnc2c1sc1nc(-c3ccccc3)c3c(c12)CC(C)(C)OC3", "inhibition": "-5.24%"}
{"smiles": "O=C(Nc1ccc(-c2nc3cnccc3o2)c(O)c1)c1ccc(-c2ccccc2)cc1", "inhibition": "-4.15%"}
{"smiles": "COc1cccc(-c2cc3c(=O)n(Cc4nc(-c5ccccc5C)no4)ccn3n2)c1", "inhibition": "0.201%"}
{"smiles": "COc1ccc(CC2c3cc(OC)c(OC)cc3CCN2C(=O)c2ccc(C)c(Cl)c2)cc1OC", "note": "(centres undefined)", "inhibition": "36.3% (active)"}
{"smiles": "COc1cccc(NC(=O)CN2CCN(c3nc4ccc([N+](=O)[O-])cc4s3)CC2)c1", "inhibition": "-52.2%"}
{"smiles": "COc1ccc(NC(=O)CSc2ncccc2C(=O)N2CCC(Cc3ccccc3)CC2)cc1OC", "inhibition": "-0.608%"}
{"smiles": "Cn1c(=O)c(-c2ccc(C(=O)NCc3ccc(F)cc3F)cc2)nc2cccnc21", "inhibition": "15.4%"}
{"smiles": "COc1ccc(CNC(=O)Cn2c(C)nc3onc(C)c3c2=O)cc1", "inhibition": "2.79%"}
{"smiles": "COc1cccc(CNC(=O)c2nnn(CC(=O)Nc3cc(C)ccc3C)c2N)c1", "inhibition": "67.9% (active)"}
{"smiles": "O=C(Cn1cccc(-c2nc(-c3ccccc3)no2)c1=O)Nc1ccccc1F", "inhibition": "90.4% (active)"}
{"smiles": "O=C(CCc1nnc2ccc(N3CCCC3)nn12)NCc1ccc(F)cc1", "inhibition": "29.2%"}
{"smiles": "COc1cccc(CCC(=O)N2CCN(c3cc(C)n4cnnc4n3)CC2)c1", "inhibition": "-8.31%"}
{"smiles": "COc1ccc(NC(=O)CS(=O)(=O)c2cn(CC(=O)N3CCCC3)c3ccccc23)cc1", "inhibition": "-8.78%"}
{"smiles": "CC1CCN(C(=O)c2ncn3c2CN(C)S(=O)(=O)c2ccccc2-3)CC1", "inhibition": "6.05%"}
{"smiles": "CC1(C)CCC2(C(=O)O)CC[C@]3(C)C(=CC[C@@H]4[C@@]5(C)CCC(O)C(C)(C)[C@@H]5CC[C@]43C)C2C1", "note": "(some centres undefined)", "inhibition": "4.43%"}
{"smiles": "O=C(NCc1ccccc1)c1nc[nH]c1C(=O)NCc1cccc(C(F)(F)F)c1", "inhibition": "-114%"}
{"smiles": "COc1cccc(-c2noc(CN3CCCC3c3cc(OC)ccc3OC)n2)c1", "note": "(centres undefined)", "inhibition": "-12.7%"}
{"smiles": "CN1C(=O)C(C)(C)COc2ccc(NS(=O)(=O)c3cccc(F)c3)cc21", "inhibition": "11.7%"}
{"smiles": "Cc1ccc(Cc2nnc(C(=O)NC(C)c3ccccc3)o2)cc1", "note": "(centres undefined)", "inhibition": "0.117%"}
{"smiles": "COc1cc(Cl)c(NC(=O)c2cc(-c3ccccn3)n[nH]2)c(OC)c1", "inhibition": "49.3% (active)"}
{"smiles": "Cc1ccc(NC(=O)Cc2sc(Nc3ccc(C)cc3)nc2O)cc1", "inhibition": "35.4% (active)"}
{"smiles": "Cc1ccc(C(=O)N2C[C@@H]3CCN(c4ncccn4)C[C@@H]3C2)cc1", "inhibition": "-16.6%"}
